High-throughput results deposited in PubChem by National Center for Advancing Translational Sciences (NCATS).
CHX counter: counter-screen hit for Shiga toxin inhibitors, cycloheximide; cell reporter, cycloheximide protein synthesis inhibition counterscreen; max response, %; actives 12% (n = 300,000); AID 2314; in the data active = max response mostly above about 13%, no sharp cut-off; inactive = mostly below about 14%; also: read at 38.3 µM for the half of the compounds with a filed dose; 0% is about no effect
LmPK inh: LmPK (Leishmania mexicana) enzyme inhibition; actives 0.37% (n = 290,000); purified LmPK, Kinase-Glo ATP luminescence, 1 h; AID 1721; Q27686; Potency, µM (series often up to 57.5 µM), inactives show at the top dose activity change, negative = inhibition, actives largely listed as inhibitors; also: potency is read from the fitted curve at half-maximal effect; % is scaled to controls: 0 for no effect and ±100 for the full control effect
Target sequence (Q27686 whole entry, looked up): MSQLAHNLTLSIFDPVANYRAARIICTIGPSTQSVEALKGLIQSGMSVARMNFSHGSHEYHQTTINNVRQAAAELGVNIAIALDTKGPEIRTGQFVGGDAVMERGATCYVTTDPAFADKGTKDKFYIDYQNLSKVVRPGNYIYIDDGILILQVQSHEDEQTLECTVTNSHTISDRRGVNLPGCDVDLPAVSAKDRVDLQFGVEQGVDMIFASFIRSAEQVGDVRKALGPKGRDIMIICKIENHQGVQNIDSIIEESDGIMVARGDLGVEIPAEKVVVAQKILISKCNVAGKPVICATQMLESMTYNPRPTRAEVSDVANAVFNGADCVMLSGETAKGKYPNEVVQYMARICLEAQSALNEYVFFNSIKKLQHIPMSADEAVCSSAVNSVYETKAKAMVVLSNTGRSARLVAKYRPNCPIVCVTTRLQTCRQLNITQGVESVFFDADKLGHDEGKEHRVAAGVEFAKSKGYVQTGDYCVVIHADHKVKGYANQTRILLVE
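Kinase-Glo luminescence read after 1 h RT reaction of 0.1 nM LmPK with 0.5 mM PEP and 0.1 mM ADP. Activity scaled between uninhibited and enzyme-free controls.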
Sm TGR block: blocks Schistosoma mansoni thioredoxin glutathione reductase. Q962Y6. purified TGR, DTNB reduction, TNB absorbance 405 nm. Potency, µM (doses to about 114 µM), for the others: at the highest dose activity change, negative = inhibition, actives largely listed as inhibitors. actives 3% (n = 360,000). AID 485364; also: potency is read from the fitted curve at half-maximal effect; % is scaled to controls: 0 for no effect and ±100 for the full control effect; nearly all actives have a fitted effect of over 60% in size
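TGR 20 nM + NADPH 100 uM (dispensed conc.), cpd preinc 15 min RT; start with NADPH (500 uM addition) then DTNB (15 mM addition). Kinetic TNB absorbance, 405 nm filter. Four-parameter Hill fit across titration.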
TbPYK inhibitor: blocks Trypanosoma brucei pyruvate kinase; Q57TT1; actives 0.12% (n = 410,000); Potency, µM (highest dose often 76.8 µM), without a hit: at the highest dose activity, negative = inhibition, actives largely listed as inhibitors; TbPYK enzyme, Kinase-Glo Plus ATP luminescence, 45 min; also: potency is read from the fitted curve at half-maximal effect; % is scaled to controls: 0 for no effect and ±100 for the full control effect; nearly all actives have a fitted effect of over 50% in size
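Screened from lowest to highest concentration, compounds were pinned into TbPYK/substrate mixtures, and ADP (130 uM final) was added. Plates sat at room temperature for 45 min prior to Kinase-Glo Plus detection by luminescence.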
FBPA Giardia inh: blocks Giardia fructose-bisphosphate aldolase activity. Potency, µM (series often up to 59.6 µM), inactives show at the top dose activity, negative = inhibition, most hits filed as inhibitors. purified Giardia FBPA. A8B2U2. actives 0.71% (n = 290,000); also: potency is read from the fitted curve at half-maximal effect; % is scaled to controls: 0 for no effect and ±100 for the full control effect; nearly all actives have a fitted effect of over 55% in size
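40 nM FBPA preincubated 10 min at RT with compound (up to 57.5 uM final), then substrate plus GAPDH/TPI/NAD/arsenate coupling and diaphorase/resazurin added. Fluorescence read after 20 min at RT, 525/598 nm.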
Shiga inhibitor: blocks Shiga toxin action in Vero cells. Vero cells, Shiga toxin protein synthesis inhibition reporter. inhibition, % at 38.7 µM. actives 9.2% (n = 290,000); in the data active = inhibition mostly above about 28%, no sharp cut-off; inactive = mostly below about 43%; also: 0% is about no effect
Numbers without * were called inactive; ? = inconclusive; . = not tested or not shown; [ ] = remark or other dose. This is one part of a sample in which hits are shown more often than they occur. Unless noted, calls follow the shape of the dose curve; as a rule, active = well fitted curve in the direction sought with a large enough effect; inconclusive = small, poorly fitted or top-dose-only effect, or another doubt; inactive = no such curve, though single readings can be large; an effect the other way counts as inactive or inconclusive.

SMILES	CHX counter	LmPK inh	Sm TGR block	TbPYK inhibitor	FBPA Giardia inh	Shiga inhibitor
O=c1ccccn1CCOc1ccc(Cl)cc1	33*	-6%	9%	1%	2%	35*
c1csc(-c2noc(CN3CCN4CCCC4C3)n2)c1 (configuration not stated)	21*	2%	-20%	-11%	0%	47*
Cc1csc(NC(=O)c2ccc(=O)[nH]c2)n1	-2	-5%	0%	-4%	3%	1
Cc1ccc(NC(=O)C2Cc3ccccc3C(=O)O2)cc1 (configuration not stated)	36*	-12%	?	-6%	0%	87*
O=C(NCc1ccco1)c1ccc(C(F)(F)F)cc1	2	5%	2%	1%	1%	13
COc1cc(NC(=O)n2ncc3cc(Cl)ccc32)cc(OC)c1	43*	3%	-8%	1%	1%	60*
Cc1cccc2cc(C3CC(c4ccco4)=NN3S(C)(=O)=O)c(Cl)nc12 (configuration not stated)	9	0%	32µM*	-2%	-8%	21
N#Cc1c(-c2cccs2)nc(SCc2ccc(Cl)cc2)[nH]c1=O	1	13%	2%	2%	28%	-6
CCC1CC=CC2C1C(=O)N(Cc1ccccc1)C2c1ccc(OC)c(Cl)c1 (configuration not stated)	6	.	.	.	-1%	-2
CCCCn1c(-c2ccccc2)cnc1SCC(=O)NCCc1ccc(OC)c(OC)c1	21*	10%	-3%	-3%	1%	132*
O=C(Nc1cccc(Cl)c1)OCc1cncs1	1	-3%	-1%	5%	-13%	29
CCc1nc2ccc(C(=O)Nc3ccc(OC)c(OC)c3)cn2c1N(C)Cc1ccc(N(C)C)cc1	.	.	.	-2%	.	.
CCOC(=O)c1ccc(CN(Cc2ccccc2C)S(=O)(=O)c2ccc(F)c(C(=O)Nc3cccc(OC)c3)c2)cc1	.	.	0%	6%	.	.
O=C(Nc1ccc(CN2CCOCC2)cc1)c1ccc(Cl)cc1	33*	0%	-35%	0%	-6%	36*
Cc1cc(NC(=O)c2ccccc2Cl)ccc1NC(=O)c1ccccc1Cl	-2	1%	-6%	0%	14%	.
CCOC(=O)/C(C#N)=C/c1ccc(-c2ccc(C)cc2)o1	.	.	-13%	0%	.	.
CC1(C)CC(=O)C(C(N)=NC(=O)c2ccc([N+](=O)[O-])cc2)=C(O)C1	18*	-5%	-2%	3%	7%	62
CC(CN1CCOCC1)OC(=O)c1ccccc1Br (configuration not stated)	25*	4%	5%	-8%	-18%	46
CCOc1ccc(S(=O)(=O)N2CCC(C(=O)OC(C)C(=O)N(C)C3CCCCC3)CC2)cc1 (configuration not stated)	-4	0%	?	-5%	0%	-13
CCC(=O)OCCNc1cc(SCCC(=O)OC)c2nonc2c1[N+](=O)[O-]	0	2%	6.3µM*	43%	?	-5
CN(Cc1ccon1)Cc1cn[nH]c1-c1ccc(-c2ccccc2)cc1	30*	-3%	4%[57.1 µM]	-1%	0%	24
CC(=O)N(C)c1ccc(NC(=S)Nc2cccc3ccccc23)cc1	44*	-1%	-23%	0%	?	83*
COCC(=O)Nc1ccc2c(c1)[C@@H]1C[C@H](CC(=O)OC)O[C@H](CO)[C@@H]1O2	.	.	.	-1%	.	.
CC1(C)CC(=O)C2=C(C1)N(Cc1ccco1)C(=O)C2(NC(=O)C1CCCCC1)C(F)(F)F (configuration not stated)	-3	10%	32µM*	-3%	5%	-5
CCn1c(-c2ccccc2)c[nH]c1=S	-3	14µM*	5%	?	-7%	-20
Cc1ccc(-c2cc(C(=O)NCc3ccccc3)c3c(-c4ccc(C)cc4)[nH]nc3n2)cc1	.	.	7%	1%	.	.
Nc1nc(N)c(N=Nc2ccc(Cl)cc2)c(=O)[nH]1	13	-2%	1%	2%	1%	23
Cc1noc(NS(=O)(=O)c2ccc(N/C=C\C(=O)c3cccc4ccccc34)cc2)c1C	12	-15%	-24%	-12%	13%	40
COc1cccc(CC(O)CC2c3c(cc4c(c3OC)OCO4)CCN2C)c1 (configuration not stated)	.	.	.	1%	.	.
